From PubChem BioAssay AID463 (The Scripps Research Institute Molecular Screening Center, 2006)
Among all 56,000 compounds or so, about 710 (1.3%) were called active. The full list was thinned out, with actives kept by preference. A number with no mark means an inactive call.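 How the source made its calls: active means inhibition above the mean inhibition of all tested compounds plus 3 SD (cut at about 28% in these data); inactive means the rest.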

Assay: cytotoxicity toward Jurkat T cells, primary screen, cytotoxicity control, cell-based, Jurkat E6.1, 60K MLSMR library (AID 463)
Conditions: Jurkat E6.1 viability, ATP luminescence, 48 h; at 4 µM; hits give high values

Structure (SMILES) | inhibition
Cn1c(=O)cc(OCCCC(=O)N2CCN(Cc3ccc4c(c3)OCO4)CC2)c2ccccc21 | 1.1%
CCOC(=O)CSC1=C(C#N)C(c2sccc2C)CC(=O)N1 (stereo unspecified) | 93.2% (active)
Cc1cc(NC(=O)CSCc2nc(-c3cccc(Cl)c3)oc2C)no1 | 0.8%
O=C(Nc1cc(N2CCOCC2)ncn1)NC1(C(F)(F)F)Oc2ccc(Cl)cc2O1 (stereo unspecified) | 72.6% (active)
COc1ccccc1CNC(=O)C1CCN(S(C)(=O)=O)CC1 | -5.6%
CC1CCCN(Cc2nc3c(c(=O)n(C)c(=O)n3C)n2Cc2cccc3ccccc23)C1 (stereo unspecified) | -3.6%
CCn1c(=N)c(S(=O)(=O)c2ccc(F)cc2)cc2c(=O)n3ccccc3nc21 | -7%
CCOC(=O)N1CCN(C(=O)C2CC(c3ccc(F)cc3)=NO2)CC1 (stereo unspecified) | -1.7%
CS(=O)(=O)c1ccc2nc(NC(=O)C3CCCCC3)sc2c1 | 5.6%
Cc1cc(Nc2cccc(C)c2C)n2ncnc2n1 | 2.2%
CC1COC2C(O1)N(S(C)(=O)=O)CCN2S(C)(=O)=O (stereo unspecified) | -1.8%
C=CCn1cnc2scc(-c3ccccc3)c2c1=O | -3%
COC(=O)C(C)n1cnc2c(nnn2-c2cccc(Cl)c2)c1=O (stereo unspecified) | 6%
Cc1ccc(N(CC(O)CN2CCCC2)S(=O)(=O)c2ccccc2)cc1 (stereo unspecified) | 2.6%
COc1ccc(C(=O)Nc2ccc(S(=O)(=O)Nc3onc(C)c3C)cc2)cc1OC | -3.3%
CC(C)C1N=C2c3ccccc3N=C(SCC(=O)c3ccc(O)c(O)c3)N2C1=O (stereo unspecified) | 50.8% (active)
NC(=O)c1ccsc1NC(=O)c1ccco1 | -2.4%
O=C1CCC(C(=O)Nc2ccc(OC(F)F)cc2)N1 (stereo unspecified) | 0.7%
CCOc1cccc(-c2nnc3sc(COc4ccc(OC)cc4)nn23)c1 | -3%
O=C(Cn1cnc2c(cnn2-c2ccc(F)cc2)c1=O)NCCc1ccccc1 | -3%
COC(=O)COc1ccc(S(=O)(=O)Nc2ccc(NC(C)=O)cc2)cc1 | -9.6%

Structure (SMILES) | inhibition
Nc1nnc(SCCN2C(=O)c3ccccc3S2(=O)=O)s1 | -1%
COc1ccccc1-n1nnnc1S(=O)(=O)Cc1ccc(Cl)cc1 | 53.4% (active)
CC1CCN(C(=O)Cn2cc(C(=O)c3ccco3)c3ccccc32)CC1 | 2.8%
Cc1nnc(N(Cc2ccco2)C(=O)c2ccno2)s1 | -0.7%
O=S(=O)(c1cccc(S(=O)(=O)N2CCC(n3nnc4ccccc43)CC2)c1)N1CCCCC1 | 0.6%
CCc1nnc(NC(=O)CSc2nnc(-c3ccncc3)n2Cc2ccccc2)s1 | -9.3%
OCCNCCCCOc1ccccc1F | 3%
CN1CCN(c2ccc(NC(=O)COc3ccc(Cl)cc3Cl)cc2)CC1 | -0.1%
Cc1cnc(C(=O)OCC(=O)Nc2ccc(Cl)cc2Cl)cn1 | 7.4%
CNC(=O)CSc1nnnn1-c1ccc(C)cc1C | -4.9%
CCC(=O)c1ccc(OCC(O)CN2C(=O)NC(C)(C)C2=O)cc1 (stereo unspecified) | -6.4%
O=C(CN1CCN(S(=O)(=O)c2ccc(F)cc2)CC1)Nc1ccccc1F | -6%
COc1ccccc1N1CCN(Cc2nnnn2CCc2ccccc2)CC1 | -5.1%
COc1ccc(Nc2oc(-c3ccccc3Cl)nc2C#N)cc1 | 85.4% (active)
O=C(c1ccco1)N1CCN(C(=O)C2CC(c3ccc(Cl)c(Cl)c3)=NO2)CC1 (stereo unspecified) | -1.7%
CCCCNC(=O)CSc1nccn1Cc1ccccc1 | -7.9%
CCOC(=O)C1=C(C)N=c2s/c(=C\C(=O)OC)c(=O)n2C1c1ccc(OC)cc1 (stereo unspecified) | 6%
COc1ccccc1NC(=O)CN1CCN(S(=O)(=O)c2ccc(Br)cc2)CC1 | -0.3%
CCN(c1ccccc1)S(=O)(=O)c1ccc(N)cc1 | -3.3%
CCN(CC)S(=O)(=O)c1cccc(C(=O)NCC(=O)OCC(=O)NCc2ccccc2)c1 | -5.9%
Cc1ccccc1OCC(=O)Nc1ccc(N2CCN(C(=O)C(C)C)CC2)c(Cl)c1 | 30.2% (active)

Structure (SMILES) | inhibition
COC(=O)C1C(=O)c2c([nH]c(C(=O)OCCSC)c2C)CC1C (stereo unspecified) | -3.9%
COc1ccc(S(=O)(=O)N2CCOCC2)cc1C(=O)Nc1nc2ccccc2s1 | -2.5%
Cc1ccc(OCC(=O)Nc2ccc(-c3nc4ncccc4o3)cc2)cc1 | -9.9%
CC(=O)c1ccc(Oc2cc(C)nc(-n3nc(C)cc3C)n2)cc1 | 97.7% (active)
CCCCC(=O)Nc1ccc(C(=O)NCCCn2ccnc2)cc1 | 57% (active)
O=C(CSc1nnc(-c2ccco2)n1-c1ccccc1)NCCc1ccccc1 | 0.2%
COc1ccc(CCNC(=O)CCCCn2c(=O)[nH]c3ccccc3c2=O)cc1OC | -5.9%
CN(C)c1ccnc2sc3c(=O)n(Cc4ccccc4)cnc3c12 | 14.6%
C=C(C)COc1ccc(-c2n[nH]c(C)c2-c2ccccc2)c(O)c1 | 22.9%
CCOc1cc(-c2noc(CCC(=O)N3CCOCC3)n2)ccc1OC | -6.2%
CCOc1cc(CN2CCN(C(=O)CC(C)C)CC2)ccc1OC | -0.1%
Cc1nc2ccc(NC(=O)N3CCC(c4ccccc4)C3)cc2nc1C (stereo unspecified) | -3.3%
COc1ccc(N=Cc2c(O)[nH]c3ccccc23)cc1OC | 39.2% (active)
O=C1c2ccccc2-c2ncnc3c(N4CCOCC4)cc(N4CCOCC4)c1c23 | 6.4%
O=C(Nc1ccccc1C(F)(F)F)c1cc(-c2ccc(O)cc2)on1 | 16.9%
COC(=O)c1ccc(OC(=O)c2nn(C)cc2Cl)c(OC)c1 | 2.9%
CN(C)c1nc(N)nc(CSc2nnnn2-c2cccc3ccccc23)n1 | 66.2% (active)
Cn1c(=O)cc(SCC(=O)N2CCCC2)c2cc(Cl)ccc21 | 3.9%
COc1ccccc1-n1c(CNC(=O)c2ccccc2)nnc1SCC(=O)Nc1nnc(C)s1 | -6.1%
